# Test results reported in the supplement of paper PMC4840960.
# Where a name gives a salt, the structure may show the parent alone.
# Tested on: E18 rat cortical neuron-glia co-culture
# Test: myelination (MBP fiber length per Olig2+ nucleus), % of 1 µM DAPT response (DMSO = 0) (% of DAPT); higher = more myelination, active = 50 or more
# Conditions: 1 µM; treatment time: 8 days (DIV5-DIV13)
# Summary of the method: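 Rat cortical co-cultures from E18 tissue were dissociated with papain and plated at 20,000 cells/well on 96-well plates coated with poly-d-lysine/laminin. From DIV5 to DIV13, library compounds were added at 1 or 5 µM in myelination medium. After fixation in 4 % paraformaldehyde, cultures were immunostained for MBP and Olig2 and counterstained with DAPI, and four 10X fields were analysed in each of duplicate wells. The myelination value is the length of continuous straight MBP fibers per Olig2+ nucleus, normalised so that 0.1 % DMSO is 0 and a 1 µM positive control is 100.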
row,Structure (SMILES),myelination
1,CN1CC[C@]23c4c5ccc(O)c4O[C@H]2c2[nH]c4ccccc4c2C[C@@]3(O)[C@H]1C5 [Oxymorphindole],97
2,Oc1ccc2c3c1O[C@H]1c4[nH]c5ccccc5c4C[C@@]4(O)[C@@H](C2)N(CC2CC2)CC[C@]314 [Naltrindole],-32.5 (inactive)
3,O=C1CN=C(c2ccccc2)c2cc([N+](=O)[O-])ccc2N1 [Nitrazepam],-6.44 (inactive)
4,CN1[C@@H]2CC[C@H]1C[C@@H](OC(=O)[C@H](CO)c1ccccc1)C2 [Hyoscyamine],-15.1 (inactive)
5,c1ccc2c3c([nH]c2c1)CNCC3 [Tryptoline],-12 (inactive)
6,FC(F)(F)c1cccc(N2CCNCC2)c1 [1-(3-trifluoromethylphenyl)piperazine hydrochloride (TFMPP)],-32.2 (inactive)
7,NC(=O)OCCCc1ccccc1 [Phenprobamate],-14.2 (inactive)
8,O=C1CC[C@@]2(O)[C@H]3Cc4ccc(O)c5c4[C@@]2(CCN3CC2CC2)[C@H]1O5 [Naltrexone],14.8 (inactive)
9,COc1cc(N)c(Cl)cc1C(=O)NC1CN2CCC1CC2 (stereo unspecified) [Zacopride],-11.9 (inactive)
10,COc1ccc2[nH]cc(C3=CCNCC3)c2c1,-14.7 (inactive)
11,CC(O)(CS(=O)(=O)c1ccc(F)cc1)C(=O)Nc1ccc(C#N)c(C(F)(F)F)c1 (stereo unspecified) [Bicalutamide],-28 (inactive)
12,O=c1c2ccccc2[se]n1-c1ccccc1 [Ebselen],8.33 (inactive)
13,CNC1=Nc2ccc(Cl)cc2C(c2ccccc2)=[N+]([O-])C1 [Chlordiazepoxide],0.872 (inactive)
14,Oc1cc(Cl)ccc1Oc1ccc(Cl)cc1Cl [Triclosan],26.5 (inactive)
15,COc1ccc2c(c1)[C@]13CCCC[C@@H]1[C@H](C2)N(C)CC3 [Dextromethorphan],5.05 (inactive)
16,Cc1ncc2n1-c1ccc(Cl)cc1C(c1ccccc1F)=NC2 [Midazolam],-0.202 (inactive)
17,C=CCN1CC[C@]23c4c5ccc(O)c4O[C@H]2C(=O)CC[C@@]3(O)[C@H]1C5 [Naloxone],-7.1 (inactive)
18,C#CCN(C)[C@H](C)Cc1ccccc1 [Selegiline],-16 (inactive)
19,CN1CCN(C(=O)O[C@H]2c3nccnc3C(=O)N2c2ccc(Cl)cn2)CC1 [Eszopiclone],-5.43 (inactive)
20,C[C@]12Cc3c[nH]nc3C[C@@H]1CC[C@@H]1[C@@H]2CC[C@@]2(C)[C@H]1CC[C@]2(C)O [Stanozolol],-13.6 (inactive)
21,CS(=O)(=O)Nc1ccc(Cc2noc(-c3ccc4[nH]cc(CCN)c4c3)n2)cc1,-19.6 (inactive)
22,NC1=NC(=O)C(c2ccccc2)O1 (stereo unspecified) [Pemoline],-21.3 (inactive)
23,CNC1CC(c2ccc(Cl)c(Cl)c2)c2ccccc21 (stereo unspecified) [Indatraline],-58 (inactive)
24,C[N+]1(CCC(C(N)=O)(c2ccccc2)c2ccccc2)CCCCC1 [Fenpiverinium],4.83 (inactive)
25,C[C@]12CCC(=O)C=C1CC[C@@H]1[C@@H]2CC[C@@]2(C)[C@H]1CC[C@]2(C)O [Methyltestosterone],-24.8 (inactive)
26,CN1CC[C@]2(c3cccc(O)c3)Cc3nc4ccccc4cc3C[C@H]2C1,-18.1 (inactive)
27,CN1CC[C@@H](c2ccc(F)cc2)[C@H](COc2ccc3c(c2)OCO3)C1 [N-Methylparoxetine],-58.7 (inactive)
28,CCCCC/C=C\C/C=C\C/C=C\C/C=C\CCCC(=O)Nc1ccc(O)cc1,-0.524 (inactive)

# Same assay, conditions: 5 µM; treatment time: 8 days (DIV5-DIV13)
row,Structure (SMILES),myelination
1,Oc1ccc2c3c1O[C@H]1c4[nH]c5ccccc5c4C[C@@]4(O)[C@@H](C2)N(CC2CC2)CC[C@]314 [Naltrindole],-19 (inactive)
2,O=C1CN=C(c2ccccc2)c2cc([N+](=O)[O-])ccc2N1 [Nitrazepam],0.525 (inactive)
3,CN1[C@@H]2CC[C@H]1C[C@@H](OC(=O)[C@H](CO)c1ccccc1)C2 [Hyoscyamine],-12.5 (inactive)
4,c1ccc2c3c([nH]c2c1)CNCC3 [Tryptoline],-4.44 (inactive)
5,FC(F)(F)c1cccc(N2CCNCC2)c1 [1-(3-trifluoromethylphenyl)piperazine hydrochloride (TFMPP)],-32.7 (inactive)
6,NC(=O)OCCCc1ccccc1 [Phenprobamate],-11.4 (inactive)
7,O=C1CC[C@@]2(O)[C@H]3Cc4ccc(O)c5c4[C@@]2(CCN3CC2CC2)[C@H]1O5 [Naltrexone],1.8 (inactive)
8,COc1cc(N)c(Cl)cc1C(=O)NC1CN2CCC1CC2 (stereo unspecified) [Zacopride],-0.361 (inactive)
9,COc1ccc2[nH]cc(C3=CCNCC3)c2c1,-24.2 (inactive)
10,CC(O)(CS(=O)(=O)c1ccc(F)cc1)C(=O)Nc1ccc(C#N)c(C(F)(F)F)c1 (stereo unspecified) [Bicalutamide],-2.06 (inactive)
11,CNC1=Nc2ccc(Cl)cc2C(c2ccccc2)=[N+]([O-])C1 [Chlordiazepoxide],-16.1 (inactive)
12,COc1ccc2c(c1)[C@]13CCCC[C@@H]1[C@H](C2)N(C)CC3 [Dextromethorphan],1.54 (inactive)
13,Cc1ncc2n1-c1ccc(Cl)cc1C(c1ccccc1F)=NC2 [Midazolam],31.1 (inactive)
14,C=CCN1CC[C@]23c4c5ccc(O)c4O[C@H]2C(=O)CC[C@@]3(O)[C@H]1C5 [Naloxone],3.29 (inactive)
15,C#CCN(C)[C@H](C)Cc1ccccc1 [Selegiline],-0.224 (inactive)
16,CN1CCN(C(=O)O[C@H]2c3nccnc3C(=O)N2c2ccc(Cl)cn2)CC1 [Eszopiclone],15.5 (inactive)
17,CS(=O)(=O)Nc1ccc(Cc2noc(-c3ccc4[nH]cc(CCN)c4c3)n2)cc1,-17.8 (inactive)
18,NC1=NC(=O)C(c2ccccc2)O1 (stereo unspecified) [Pemoline],-11.3 (inactive)
19,C[N+]1(CCC(C(N)=O)(c2ccccc2)c2ccccc2)CCCCC1 [Fenpiverinium],191
20,C[C@]12CCC(=O)C=C1CC[C@@H]1[C@@H]2CC[C@@]2(C)[C@H]1CC[C@]2(C)O [Methyltestosterone],-17.2 (inactive)
21,CN1CC[C@]2(c3cccc(O)c3)Cc3nc4ccccc4cc3C[C@H]2C1,2.91 (inactive)
22,CN1CC[C@@H](c2ccc(F)cc2)[C@H](COc2ccc3c(c2)OCO3)C1 [N-Methylparoxetine],-60.5 (inactive)
23,CCCCC/C=C\C/C=C\C/C=C\C/C=C\CCCC(=O)Nc1ccc(O)cc1,-30.5 (inactive)
